Laboratory results taken from PubChem BioAssay AID1345082 (National Center for Advancing Translational Sciences (NCATS), 2018).
The whole screen tested about 94,000 compounds, of which about 4,000 (4.3%) were called active. A call without a number means that no potency is given here. Not shown: some 29% with an inconclusive outcome. The call rests on the fitted dose curve; in most records, active means well fitted inhibition curve with a large enough effect; inconclusive means small, poorly fitted or top-dose-only effect; inactive means no such curve, though single readings can be large or run the other way. Only a selection was taken, and actives are over-represented in it overall.

Test: Cytotoxic Profiling in NIH 3T3 Cell Line of Diverse Libraries Using Quantitative High-Throughput Screening; further: nearly all actives have a fitted effect of over 55% in size
Conditions: NIH 3T3 viability, CellTiter-Glo ATP luminescence, 48-72 h; series mostly up to 96.7 µM
How it was run: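 NIH 3T3 cells at 400 cells/well received 23 nL of compound by pintool and were incubated 48 or 72 h at 37 °C. Viability was read as ATP-coupled CellTiter-Glo luminescence.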
Potency means the concentration at half of the fitted maximal effect.

Row | SMILES | Potency
1 | O=S(=O)(NC[C@H]1C[C@@H]2CCN1C[C@@H]2CN1CCCCC1)c1ccc(Cl)cc1 | inactive
2 | CN(CCc1ccccn1)C[C@H]1CN2CC[C@H]1C[C@@H]2CNC(=O)c1ccccc1 | inactive
3 | CC1=NOC2(CCN(Cc3c[nH]c4ccccc34)CC2)C1 | inactive
4 | FC(F)(F)CN1C2CCC1CN(c1ccc(Cl)nn1)C2 | inactive
5 | Cn1cc(CN2CCN(C(=O)COc3ccc(F)cc3)CC2)ccc1=O | inactive
6 | O=S1(=O)NCC2(CCN(Cc3ccc(Cl)s3)C2)Oc2ncccc21 (stereo not given) | inactive
7 | CCCCc1cn(C[C@H]2C[C@@H]3CCN2C[C@@H]3C(=O)NCCNC(C)=O)nn1 | inactive
8 | C=CCN(C)C[C@H]1CN2CC[C@H]1C[C@@H]2CNC(=O)Nc1cccc(SC)c1 | 100 µM (active)
9 | COc1ccccc1-c1cc([C@H]2CN3CC[C@H]2C[C@@H]3CNC(=O)c2ccco2)n(C)n1 | inactive
10 | O=[N+]([O-])c1ccc(N2CC3CCC(C2)N3CC(F)(F)F)nc1 | inactive
11 | C#C[C@H]1CN2CC[C@H]1C[C@@H]2CNC(=O)C1CC1 | inactive
12 | COc1ccc(-c2cn(C[C@H]3C[C@@H]4CCN3C[C@@H]4C(=O)NCc3ccccc3)nn2)cc1 | inactive
13 | CC[C@H]1CN2CC[C@H]1C[C@@H]2CNC(=O)c1ccc(N(C)C)cc1 | inactive
14 | COc1ccc(CC(=O)N2Cc3ccccc3CC3(CCCN3C)C2)cc1 (stereo not given) | inactive
15 | Cc1nc(-c2ccc(N(C)C)cc2)cc([C@H]2CN3CC[C@H]2C[C@@H]3CNC(=O)C2CCC2)n1 | 89.1 µM (active)
16 | Cc1ccc([C@@H]2CN(C(=O)c3ccco3)[C@@H]3C4CCN(CC4)[C@@H]32)cc1 | inactive
17 | Cc1ccc([C@@H]2CN(Cc3ncc[nH]3)[C@@H]3C4CCN(CC4)[C@@H]32)cc1 | inactive
18 | CC(=O)NCCNC(=O)[C@H]1CN2CCC1C[C@@H]2Cn1cc(-c2ccc(C(C)(C)C)cc2)nn1 (stereo not given in full) | inactive
19 | O=C(N1[C@H]2CC[C@@H]1c1cnc(-c3ccccc3)nc1C2)C1(c2ccccc2)CC1 | inactive
20 | Cc1nc(-c2ccc(C(F)(F)F)cc2)cc([C@H]2CN3CC[C@H]2C[C@@H]3CNC(=O)c2ccco2)n1 | 25.1 µM (active)
21 | Cc1ccccc1-c1ccc2n(c1=O)C[C@H]1C[C@@H]2CN(C(=O)CSCC(=O)O)C1 | inactive
22 | FC(F)(F)CN1C2CCC1CN(c1cccc(Cl)n1)C2 | inactive
23 | COc1ccc(-c2cc([C@H]3CN4CC[C@H]3C[C@@H]4CNC(=O)C3CC3)n(C)n2)cc1OC | inactive

Row | SMILES | Potency
24 | CCOC(=O)[C@H]1CN(C(=O)N2CCOCC2)[C@]2(C)C(=O)N(CC(=O)N(C)C)c3ccccc3[C@H]12 | inactive
25 | CN(Cc1ccccc1)C[C@H]1CN2CC[C@H]1C[C@@H]2CNC(=O)Nc1cccc(C#N)c1 | 100 µM (active)
26 | O=C(NC[C@H]1C[C@@H]2CCN1C[C@@H]2CN1CCN(c2ncccn2)CC1)c1ccc(C(F)(F)F)cc1 | inactive
27 | CCOC(=O)[C@H]1CN(C(=O)c2cc3ccccc3s2)[C@]2(C)C(=O)Nc3ccccc3[C@H]12 | inactive
28 | CCCS(=O)(=O)NC[C@H]1C[C@@H]2CCN1C[C@@H]2c1cc(C2CCCC2)nn1C | inactive
29 | CCNC(=O)N1CC2CN(C(C)C)CC(C1)O2 | inactive
30 | Cc1ccc(C(=O)N2CCC3(CC2)c2nccn2-c2ccccc2CN3C)cc1C | inactive
31 | COc1ccc(-c2cc([C@H]3CN4CC[C@H]3C[C@@H]4CNS(=O)(=O)Cc3ccccc3)n(C)n2)cc1OC | inactive
32 | Cc1nc(-c2ccc(C(F)(F)F)cc2)cc([C@H]2CN3CC[C@H]2C[C@@H]3CNC(=O)C2CCC2)n1 | 20 µM (active)
33 | Cc1noc(C)c1CC(=O)N1[C@H]2CC[C@@H]1c1cnc(-c3ccccc3)nc1C2 | inactive
34 | COc1ccccc1-c1cc([C@H]2CN3CC[C@H]2C[C@@H]3CNC(=O)c2ccco2)nc(C)n1 | inactive
35 | COCCC(=O)N1CCC2(CC1)c1nccn1-c1ccccc1CN2CC(C)C | inactive
36 | CC[C@H]1CN2CC[C@H]1C[C@@H]2CNCc1cccc(C#N)c1 | inactive
37 | O=C(O)COCC(=O)N1C[C@@H]2C[C@H](C1)c1c(-c3ccc4ccccc4c3)ccc(=O)n1C2 | inactive
38 | CC(C)N1C[C@@H]2OCC(=O)N(Cc3cccnc3)[C@@H]2C1 | inactive
39 | Cn1cccc1CN1CCC2(COc3ccncc3[S+](=O)([O-])N2)C1 (stereo not given) | inactive
40 | O=C(COc1ccccc1)N1C[C@@H]2C[C@H](C1)c1c(-c3ccccc3F)ccc(=O)n1C2 | inactive
41 | CCCCc1cn(C[C@H]2CC3CCN2C[C@@H]3C(=O)NCc2ccccc2)nn1 (stereo not given in full) | inactive
42 | CCC(CC)c1cc([C@H]2CN3CC[C@H]2C[C@@H]3CNC(=O)NCc2ccccc2)nc(-c2ccncc2)n1 | 20 µM (active)
43 | CCC(CC)c1cc([C@H]2CN3CC[C@H]2C[C@@H]3CNS(=O)(=O)Cc2ccccc2)nc(-c2ccncc2)n1 | 22.4 µM (active)
44 | CC(C)NC(=O)NC[C@H]1C[C@@H]2CCN1C[C@@H]2CN1CCCC1 | inactive
45 | CNC1CCOCC1 | inactive
